# High-throughput results deposited in PubChem by National Center for Advancing Translational Sciences (NCATS).
# Shown are actives, neighbours in structure and some others; about 21% of the full set was active somewhere.
# Shiga toxin inh = blocks Shiga toxin action in Vero cells; inhibition, % at 38.7 µM; Vero cells, Shiga toxin protein synthesis inhibition reporter; hit rate 9.2% among 290,000; AID 2315; in the data active = inhibition mostly above about 28%, no sharp cut-off; inactive = mostly below about 43%; note: 0% is about no effect
# NS1 function inh = blocks influenza NS1 protein function. Potency, µM (doses to about 46.1 µM), inactives show top-dose activity, positive = more growth. hit rate 0.4% among 270,000; calls by dose curve; note: potency is the fitted concentration of half-maximal effect; actives are rising curves; nearly all actives have a fitted effect of over 50% in size
#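 OD600 was taken as the measure of yeast growth restored by compound in an NS1-expressing S. cerevisiae strain. Cells had been washed out of glucose medium and diluted 1:100 into galactose -URA medium, pH 6.0.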
# Giardia FBPA inh = blocks Giardia fructose-bisphosphate aldolase activity; AID 2451; A8B2U2; Potency, µM (titrated, usually from 59.6 µM), for the others: at the top dose activity, negative = inhibition, most hits filed as inhibitors; purified Giardia FBPA; hit rate 0.71% among 290,000; note: potency is the fitted concentration of half-maximal effect; % is set by controls: 0 for no effect and ±100 for the full control effect; nearly all actives have a fitted effect of over 55% in size
# Target sequence (A8B2U2 whole entry, looked up): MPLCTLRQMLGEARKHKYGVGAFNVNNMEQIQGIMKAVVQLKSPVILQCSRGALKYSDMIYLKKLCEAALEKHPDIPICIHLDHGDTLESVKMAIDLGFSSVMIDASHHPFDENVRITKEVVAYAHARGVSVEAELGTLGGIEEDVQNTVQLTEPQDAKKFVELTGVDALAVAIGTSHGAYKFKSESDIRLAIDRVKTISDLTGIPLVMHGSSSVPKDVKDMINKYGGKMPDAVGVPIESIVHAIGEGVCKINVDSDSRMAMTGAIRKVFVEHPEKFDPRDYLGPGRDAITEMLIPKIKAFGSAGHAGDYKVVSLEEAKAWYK
#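 40 nM FBPA preincubated 10 min at RT with compound (up to 57.5 uM final), then substrate plus GAPDH/TPI/NAD/arsenate coupling and diaphorase/resazurin added. Fluorescence read after 20 min at RT, 525/598 nm.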
# Pf growth 96h = P. falciparum growth inhibition at 96 hour, primary screen for plastid delayed-death inhibitors; hit rate 6.9% among 320,000; P. falciparum luciferase reporter growth, 96 h; Potency, µM (series often up to 28.7 µM), without a hit: top-dose activity change, negative = inhibition, usual class: inhibitors; AID 504834; note: potency is the fitted concentration of half-maximal effect; % is set by controls: 0 for no effect and ±100 for the full control effect
#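 96 h incubation, 37 C, 5% CO2, of luciferase-reporter P. falciparum-infected RBCs (2% hematocrit, 0.05% parasitemia final) with test compounds; endpoint luminescence.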
# Cycloheximide cs = counter-screen hit for Shiga toxin inhibitors, cycloheximide. cell reporter, cycloheximide protein synthesis inhibition counterscreen. max response, %. hit rate 12% among 300,000. AID 2314; in the data active = max response mostly above about 13%, no sharp cut-off; inactive = mostly below about 14%; note: read at 38.3 µM for the half of the compounds with a filed dose; 0% is about no effect
# Pf growth 48h = P. falciparum growth inhibition at 48 hours (one generation); P. falciparum luciferase growth in erythrocytes, 48 h; Potency, µM (top dose mostly 28.7 µM), for inactives: at the top dose activity change, negative = inhibition, hits mostly inhibitors; hit rate 5.9% among 310,000; note: potency is the fitted concentration of half-maximal effect; % is set by controls: 0 for no effect and ±100 for the full control effect
#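 In quantitative HTS format, infected erythrocytes bearing luciferase-reporter parasites were treated for a single generation at 37 C. Luminescence after adding detection reagent served as the growth measure.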
# Starred values were filed as active, the others as inactive; i = inactive; ? = inconclusive; . = no result shown; + = active, no number; [ ] = another dose, or the depositor's remark. Unless noted, calls come from the whole dose curve; as a rule, active = well fitted curve in the direction sought with a large enough effect; inconclusive = small, poorly fitted or top-dose-only effect, or another doubt; inactive = no such curve, though single readings can be large; an effect the other way counts as inactive or inconclusive.
SMILES,Shiga toxin inh,NS1 function inh,Giardia FBPA inh,Pf growth 96h,Cycloheximide cs,Pf growth 48h
COc1ccc(OC)c(Nc2nn3c(=O)c4ccccc4nc3s2)c1,.,.,.,11%,.,-18%
CCn1c(SC)nnc1C1CCN(S(=O)(=O)c2ccc(OC)cc2)CC1,-7,23%,1%,-26%,-3,4%
CN(C(=O)COC(=O)c1ccccc1C(=O)N(C)c1ccccc1)c1ccccc1,25,-2%,.,0%,4,?
CN(C)CCn1c(=O)n(-c2ccc(F)cc2)c(=O)c2c3c(sc21)CCCCC3,-8,10%,23%,?,3,?
CCOc1ccc2noc3c2c1C(=O)c1ccccc1-3,27,-12%,?,60%,15,25%
COc1ccccc1C(=O)Nc1ccc(Br)cc1C,63*,-34%,-3%,?,29*,57%
Cc1cc2n(n1)C(c1ccc(N(C)C)cc1)Nc1ccccc1-2 (stereo not given),48*,-31%,4%,2%,47*,86%
CC(=O)c1c(C)nc(C)nc1NC(=O)Cc1ccccc1,-8,-8%,-2%,22%,-3,-6%
Cc1ccc(NC(=O)c2ccc([N+](=O)[O-])cc2)cc1S(=O)(=O)N(C)C,68*,.,-6%,-19%,40*,-26%
COC(=O)C1CC1C(NC(=O)[C@@H]1CCCN1)c1ccccc1 (stereo not given in full),.,.,2%,.,.,.
Cc1ccn2cc(C(=O)Nc3ccc4c(c3)OCCO4)nc2c1,60*,-65%,0%,-41%,40*,173%
Cc1[nH]c2c(C)cccc2c1CN1CCC(CO)(Cc2ccccc2)CC1,-14,0%,-2%,-28%,16,?
Cc1c2cnn(CC(=O)N3CCC4(CC3)OCCO4)c(=O)c2c(C)n1Cc1cccc(Cl)c1,-5,7%,2%,?,9,12%
CCCCC/C=N/NC(=O)c1[nH]c2ccc([N+](=O)[O-])cc2c1C,-10,3%,-13%,10µM*,0,?
CCC(C)n1c(-c2ccco2)nc2nc3ccccc3nc21 (stereo not given),6,-29%,-2%,10µM*,14,?
CC1(C)Cc2c(sc(NC(=O)/C=C/C(=O)O)c2C#N)CO1,1,-4%,1%,2.9µM*,-2,4.1µM*
COC(=O)c1ccc(NC(=O)C(=O)c2cccn2C)cc1,54*,.,-1%,i,29*,307%
Cc1ccc(OCCNC(=O)C2CCCCC2)cc1,26,.,11%,-1%,8,20%[5.75 µM]
CCN(CC)S(=O)(=O)c1ccc2oc(Nc3ccccc3)nc2c1,79*,11%,-8%,?,30*,12%
CCNC(=S)Nc1cccc(S(=O)(=O)NC2=NCCC2)c1,17,.,1%,?,-6,-22%
c1ccc(-c2nnc(-c3ccccn3)s2)nc1,54*,12%,-18%,197%,59*,26%
CCc1ccccc1NC(=O)CSc1ccsc1[N+](=O)[O-],10,9%,0%,2.3µM*,4,-10%
CCOC(=O)Cn1nnnc1C(CC)N(Cc1cccs1)Cc1cc2ccc(OC)cc2[nH]c1=O (stereo not given),-19,-4%,-9%,?,8.5*,0%
CCc1ccccc1NC(=O)c1onc(C)c1Cl,12,-49%,5%,-9%,4,.
O=C(CCNS(=O)(=O)c1cccc(C(F)(F)F)c1)NC1CC1,.,.,.,-15%,.,-19%
SMILES,Shiga toxin inh,NS1 function inh,Giardia FBPA inh,Pf growth 96h,Cycloheximide cs,Pf growth 48h
COc1ccc(NC(=O)COC(=O)c2cc3c(s2)CCC3)cc1,.,.,.,-6%,.,-1%
O=C(N/N=C1/CC2C=CCC12)c1ccco1 (stereo not given),81*,7%,-2%,61%,72*,18%
C=CCn1c(NCc2ccccc2O)nc2ccccc21,.,-4%,7%,?,22*,?
CC(=O)c1c(C)[nH]c(C(=O)Nc2ccccn2)c1C,52*,3%,.,249%,44*,174%
O=C(Nc1cccc2ccccc12)N1CCOCC1,-3,7%,-12%,0%,1,9%
CC(=O)c1c(C)[nH]c(C(=O)NCCc2ccc(Cl)cc2)c1C,36,-5%,9%,2%,16*,0%
Cc1ccc(S(=O)(=O)NCC(=O)N(CC2CCCO2)C(C(=O)NCC2CCCO2)C(C)C)cc1 (stereo not given),19,1%,7%,?,-5,-1%
Nc1nnc(SCC(=O)Nc2ccc(N3CCOCC3)c(Cl)c2)s1,34,11%,-16%,-29%,21*,-1%
CN1C(=O)/C(=C/c2cccc(Cl)c2)Sc2ccc(C(=O)N3CCCC3)cc21,-1,-40%,.,18%,0,?
CN(C)C(=O)c1ccc(-n2cccn2)nc1,30,.,0%,2%,9,10µM*
COc1cc(CN2CCCC(N3CCN(c4ccccc4C)CC3)C2)ccc1O (stereo not given),5,20%,-4%,55%,-1,8.3µM*
CCCNCC1C(Oc2ccc(Cl)cc2Cl)C(=O)N1c1cccc(C)c1C (stereo not given),-5,.,-6%,-7%,-12,?
COc1ccc([N+](=O)[O-])cc1-n1cnnn1,-4,-1%,5%,1.5µM*,1,12%
CN(CC(=O)N1CCN(c2ccc(F)cc2)CC1)S(=O)(=O)c1ccc(F)cc1,33*,-4%,-3%,?,14,6%
CN1CCN(C(c2ccc(C(F)(F)F)cc2)c2cc(Cl)c3cccnc3c2O)CC1 (stereo not given),12,-127%,19%,3.7µM*,-3,?
Cc1cc(Oc2ccc(=O)[nH]n2)nc(Cl)n1,47*,-1%,4%,358%,35*,232%
c1cnc2nc(-c3ccc4c(c3)OCO4)cn2c1,38*,-4%,-2%,46%,35*,128%
O=C(Nc1ccccc1)C1C2CCCCC21 (stereo not given),65*,6%,4%,60%,22*,15%
Cc1cc(C)n(C(=O)CCC(=O)Nc2ccc(C)c(C)c2)n1,-11,22%,-2%,12µM*,-2,.
O=C(Nc1ccc(Cl)c(Cl)c1)c1ccc(Cn2cc(Cl)cn2)cc1,+,-20%,-8%,-17%,32*,?
COc1ccc(-c2ccc3c(n2)sc2c(=O)[nH]c(=O)[nH]c23)cc1OC,4,.,-7%,81%,17,15%
Cc1oc(C(=O)O)cc1CSCc1cc(C(=O)O)c(C)o1,16,?,-30%,11%,12*,13%
O=C(CC(=O)c1ccccc1O)c1cccc(F)c1,56*,-252%,?,?,34*,?
CN(C)S(=O)(=O)c1ccc(N2CCCC2)c(C(=O)NCC2CCCO2)c1 (stereo not given),.,.,.,5%,.,?
Oc1ccc(C=NCCc2ccccc2)cc1,3,-8%,7%,?,-7,25%[0.00184 µM]
